Results on 39 molecules are retold here after PubChem BioAssay (EPA / NIEHS).

SMILES strings stand for the structures. Inconclusive results are not listed. Activity calls are given as the source filed them. How the source made its calls: active means hit-call score of the fitted dose curve at least 0.9, where 1 is the maximum; inconclusive means response in the unintended direction; inactive means score below 0.9.

The first experiment deals with Cellular tumor antigen p53 (Homo sapiens) (UniProt P04637). The experiment in a line: TOX21_p53_BLA_p2_ratio: Tox21 HCT-116 p53 Agonism Beta-lactamase Assay, Ratio, Phase 2 (AID 2283592). The method in brief: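 HCT116 p53-bla; 4000 cells/well; 5 h pre-incubation; cpd in DMSO, 217-fold dilution; 16 h 37C/5% CO2; CCF4-AM 2 h RT; Ex 405, Em 460/530 ratio; DMSO = baseline; positive fitting direction.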
Chain of Cellular tumor antigen p53 (Homo sapiens) (P04637 whole entry, looked up): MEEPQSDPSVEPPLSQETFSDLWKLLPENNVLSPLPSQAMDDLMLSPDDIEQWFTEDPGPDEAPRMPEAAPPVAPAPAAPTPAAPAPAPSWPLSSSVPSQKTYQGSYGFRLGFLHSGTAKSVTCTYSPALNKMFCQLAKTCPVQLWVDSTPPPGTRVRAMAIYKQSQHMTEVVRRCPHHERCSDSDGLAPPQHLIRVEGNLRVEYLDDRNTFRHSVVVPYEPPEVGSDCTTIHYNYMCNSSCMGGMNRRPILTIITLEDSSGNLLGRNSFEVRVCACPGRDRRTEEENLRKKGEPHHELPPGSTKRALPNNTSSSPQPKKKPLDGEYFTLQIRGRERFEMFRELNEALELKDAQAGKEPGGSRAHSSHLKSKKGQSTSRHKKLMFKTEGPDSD
As for `NS(=O)(=O)c1cc2c(cc1Cl)NC(C(Cl)Cl)NS2(=O)=O` (stereo not drawn), the result was inactive.
With `CN1CCN(C(c2ccccc2)c2ccccc2)CC1`, the outcome was inactive.
On to `CC(C)OC(=O)CCC(=O)OC(C)C`, for which the outcome was inactive.
For `CCOCC(O)COc1ccc(NC(=O)CC[S+](C)C)cc1` (stereo not drawn), the result was inactive.
For `C[C@]12CC[C@@H]3c4ccc(OC(=O)c5ccccc5)cc4CC[C@H]3[C@@H]1CC[C@@H]2O`, the outcome was inactive.
For the molecule `NC(=O)OC[C@@H]1[C@H](NC(=O)/C(=N\OCC(=O)O)c2csc(N)n2)C(=O)N1S(=O)(=O)O`, the result was inactive.
In the case of `C=CC(=O)OCC1CCCO1` (stereo not drawn), the result was inactive.
On to `CCOc1cc(NC(C)=O)ccc1C(=O)OC`, for which the outcome was inactive.
`NC[C@H]1O[C@H](O[C@H]2[C@H](O[C@@H]3O[C@H](CO)[C@@H](O)[C@H]3O)C(O)[C@H](N)C[C@@H]2N)[C@H](N)[C@@H](O)[C@@H]1O` (stereo partly drawn): the result was inactive.
Consider `O=c1[nH]cnc2c1ncn2[C@@H]1O[C@H](CO)[C@@H](O)[C@H]1O`, for which the outcome was inactive.
One may read the AC50 as the concentration at which the activity in the assay is half-maximal. Turning to `CC[C@]1(O)C[C@H]2CN(CCc3c([nH]c4ccccc34)[C@@](C(=O)OC)(c3cc4c(cc3OC)N(C=O)[C@H]3[C@@](O)(C(=O)OC)[C@H](OC(C)=O)[C@]5(CC)C=CCN6CC[C@]43[C@@H]65)C2)C1`, the AC50 is 11.2 nM (active).
For the molecule `COC(=O)Nc1nc2ccc(C(=O)c3ccccc3)cc2[nH]1`, the AC50 was 192 nM (active).
Turning to `CC(=O)c1ccc(Cl)c(Cl)c1Cl`, the result was inactive.
Turning to `CC(Cc1cccc(C(F)(F)F)c1)NCCOC(=O)c1ccccc1` (stereo not drawn), the result was inactive.
With `Cc1cc(=O)c(C(=O)N[C@@H](C(=O)N[C@@H]2C(=O)N3C(C(=O)O)=C(CSc4nnnn4C)CS[C@H]23)c2ccc(O)cc2)c[nH]1`, the outcome was inactive.
In the case of `NC(=O)Nc1nc2ccccc2[nH]1`, the outcome was inactive.
As to `CC(=O)NC[C@H]1CN(c2ccc(N3CCOCC3)c(F)c2)C(=O)O1`, the outcome was inactive.
Turning to `Cc1ccc(Cl)c(N)c1Cl`, the result was inactive.
With `CCOc1ccc(S(=O)(=O)O)c2cccnc12`, the result was inactive.
Same read-out and setting: for `NC(=O)c1ccc[n+]([C@@H]2O[C@H](COP(=O)([O-])OP(=O)(O)OC[C@H]3O[C@@H](n4cnc5c(N)ncnc54)[C@H](O)[C@@H]3O)[C@@H](O)[C@H]2O)c1` the value was “inactive”.
Regarding `NC1[C@H]2CN(c3nc4c(cc3F)c(=O)c(C(=O)O)cn4-c3ccc(F)cc3F)C[C@@H]12` (stereo partly drawn), the AC50 is 30400 nM (active).
For `C=CC(=O)[O-].C=CC(=O)[O-].[Zn+2]`, the outcome was inactive.
Regarding `CCCOC(=O)c1ccccc1O`, the outcome was inactive.
Consider `CN(C)c1ccc(SC#N)cc1`, for which the result was inactive.
On to `NS(=O)(=O)c1ccc(C(=O)O)cc1`, for which the outcome was inactive.
Consider `CC(CN1c2ccccc2Sc2cccnc21)N(C)C` (stereo not drawn), for which the outcome was inactive.
As for `CC1(C)Cc2cccc(N)c2O1`, the result was inactive.
Take `CC(C)(C)C(=O)OCC(=O)[C@H]1CC[C@H]2[C@@H]3CCC4=CC(=O)CC[C@]4(C)[C@H]3CC[C@]12C`: the result was inactive.
Regarding `NC(=O)CC[C@@H]1NC(=O)[C@H](Cc2ccccc2)NC(=O)[C@H](Cc2ccc(O)cc2)NC(=O)[C@@H](N)CSSC[C@@H](C(=O)N2CCC[C@H]2C(=O)N[C@@H](CCCN=C(N)N)C(=O)NCC(N)=O)NC(=O)[C@H](CC(N)=O)NC1=O`, the result was inactive.
In the case of `CN1c2c(nc(N)[nH]c2=O)NCC1CNc1ccc(C(=O)NC(CCC(=O)O)C(=O)O)cc1` (stereo not drawn), the outcome was inactive.
Turning to `CCCCCC(N)=O`, the outcome was inactive.
In the case of `COc1cc(C(=S)N2CCOCC2)ccc1O`, the result was inactive.
As for `NS(=O)(=O)c1cc(-c2nn[nH]n2)c(NCc2cccs2)cc1Cl`, the outcome was inactive.
As for `Cc1cc(O)ccc1O`, the result was inactive.
As for `C[n+]1ccn(Cc2ccccc2)c1`, the result was inactive.
`NC(=O)CC[C@@H](N)C(=O)O`: the outcome was inactive.
For `C=CC(=O)OCCOCC(CC)(COCCOC(=O)C=C)COCCOC(=O)C=C`, the result was inactive.
For the molecule `NC(=O)Cc1cccc2ccccc12`, the outcome was inactive.
Consider `O=[N+]([O-])c1ccc(Oc2ccc([N+](=O)[O-])cc2)cc1`, for which the result was inactive.

The next experiment shares this target. Nature of the experiment: TOX21_p53_BLA_p3_ratio: Tox21 HCT-116 p53 Agonism Beta-lactamase Assay, Ratio, Phase 3 (AID 2283596). In short, it runs like this:
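HCT116 p53-bla cells (4000/well) given compound in DMSO (217-fold dilution) after 5 h, incubated 16 h at 37C. CCF4-AM substrate 2 h at room temperature; 460/530 nm emission ratio, gain fitted against DMSO.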
For `NS(=O)(=O)c1cc2c(cc1Cl)NC(C(Cl)Cl)NS2(=O)=O` (stereo not drawn), the result was inactive.
On the same count and under the same terms, for `CN1CCN(C(c2ccccc2)c2ccccc2)CC1` the value was “inactive”; for `CC(C)OC(=O)CCC(=O)OC(C)C`, “inactive”.
Consider `CCOCC(O)COc1ccc(NC(=O)CC[S+](C)C)cc1` (stereo not drawn), for which the outcome was inactive.
With `C[C@]12CC[C@@H]3c4ccc(OC(=O)c5ccccc5)cc4CC[C@H]3[C@@H]1CC[C@@H]2O`, the outcome was inactive.
For `NC(=O)OC[C@@H]1[C@H](NC(=O)/C(=N\OCC(=O)O)c2csc(N)n2)C(=O)N1S(=O)(=O)O`, the outcome was inactive.
Regarding `C=CC(=O)OCC1CCCO1` (stereo not drawn), the result was inactive.
Regarding `CCOc1cc(NC(C)=O)ccc1C(=O)OC`, the result was inactive.
Consider `NC[C@H]1O[C@H](O[C@H]2[C@H](O[C@@H]3O[C@H](CO)[C@@H](O)[C@H]3O)C(O)[C@H](N)C[C@@H]2N)[C@H](N)[C@@H](O)[C@@H]1O` (stereo partly drawn), for which the result was inactive.
For `O=c1[nH]cnc2c1ncn2[C@@H]1O[C@H](CO)[C@@H](O)[C@H]1O`, the result was inactive.
Take `CC[C@]1(O)C[C@H]2CN(CCc3c([nH]c4ccccc34)[C@@](C(=O)OC)(c3cc4c(cc3OC)N(C=O)[C@H]3[C@@](O)(C(=O)OC)[C@H](OC(C)=O)[C@]5(CC)C=CCN6CC[C@]43[C@@H]65)C2)C1`: the AC50 is 2.09 nM (active).
With `COC(=O)Nc1nc2ccc(C(=O)c3ccccc3)cc2[nH]1`, the outcome was inactive.
On to `CC(=O)c1ccc(Cl)c(Cl)c1Cl`, for which the outcome was inactive.
Turning to `CC(Cc1cccc(C(F)(F)F)c1)NCCOC(=O)c1ccccc1` (stereo not drawn), the outcome was inactive.
Still for that read-out and setting: next, `Cc1cc(=O)c(C(=O)N[C@@H](C(=O)N[C@@H]2C(=O)N3C(C(=O)O)=C(CSc4nnnn4C)CS[C@H]23)c2ccc(O)cc2)c[nH]1`: “inactive”.
Still for that read-out and setting: next, `NC(=O)Nc1nc2ccccc2[nH]1`: “inactive”; `CC(=O)NC[C@H]1CN(c2ccc(N3CCOCC3)c(F)c2)C(=O)O1`: “inactive”; `Cc1ccc(Cl)c(N)c1Cl`: “inactive”.
Consider `CCOc1ccc(S(=O)(=O)O)c2cccnc12`, for which the result was inactive.
On to `NC(=O)c1ccc[n+]([C@@H]2O[C@H](COP(=O)([O-])OP(=O)(O)OC[C@H]3O[C@@H](n4cnc5c(N)ncnc54)[C@H](O)[C@@H]3O)[C@@H](O)[C@H]2O)c1`, for which the outcome was inactive.
For `NC1[C@H]2CN(c3nc4c(cc3F)c(=O)c(C(=O)O)cn4-c3ccc(F)cc3F)C[C@@H]12` (stereo partly drawn), the half-maximal activity concentration (AC50) was 27300 nM (active).
For the molecule `C=CC(=O)[O-].C=CC(=O)[O-].[Zn+2]`, the result was inactive.
Turning to `CCCOC(=O)c1ccccc1O`, the outcome was inactive.
In the case of `CN(C)c1ccc(SC#N)cc1`, the outcome was inactive.
Same read-out and setting: for `NS(=O)(=O)c1ccc(C(=O)O)cc1` the value was “inactive”.
With `CC(CN1c2ccccc2Sc2cccnc21)N(C)C` (stereo not drawn), the result was inactive.
Consider `CC1(C)Cc2cccc(N)c2O1`, for which the result was inactive.
With `CC(C)(C)C(=O)OCC(=O)[C@H]1CC[C@H]2[C@@H]3CCC4=CC(=O)CC[C@]4(C)[C@H]3CC[C@]12C`, the outcome was inactive.
For `NC(=O)CC[C@@H]1NC(=O)[C@H](Cc2ccccc2)NC(=O)[C@H](Cc2ccc(O)cc2)NC(=O)[C@@H](N)CSSC[C@@H](C(=O)N2CCC[C@H]2C(=O)N[C@@H](CCCN=C(N)N)C(=O)NCC(N)=O)NC(=O)[C@H](CC(N)=O)NC1=O`, the result was inactive.
For `CN1c2c(nc(N)[nH]c2=O)NCC1CNc1ccc(C(=O)NC(CCC(=O)O)C(=O)O)cc1` (stereo not drawn), the result was inactive.
As to `CCCCCC(N)=O`, the outcome was inactive.
In the case of `COc1cc(C(=S)N2CCOCC2)ccc1O`, the outcome was inactive.
In the case of `NS(=O)(=O)c1cc(-c2nn[nH]n2)c(NCc2cccs2)cc1Cl`, the result was inactive.
`Cc1cc(O)ccc1O`: the result was inactive.
As for `C[n+]1ccn(Cc2ccccc2)c1`, the outcome was inactive.
Same read-out and setting: for `NC(=O)CC[C@@H](N)C(=O)O` the value was “inactive”.
Same read-out and setting: for `C=CC(=O)OCCOCC(CC)(COCCOC(=O)C=C)COCCOC(=O)C=C` the value was “inactive”; for `NC(=O)Cc1cccc2ccccc12`, “inactive”.
Still for that read-out and setting: for `O=[N+]([O-])c1ccc(Oc2ccc([N+](=O)[O-])cc2)cc1` the value was “inactive”.
